Compound activity from PubChem BioAssay.
TMEM16A act = activators or potentiators of mouse TMEM16A chloride channel; Q8BHY3; B-score at 10 µM; AID 623877; actives 0.3% (n = 340,000); HEK293 TMEM16A/YFP-H148Q/I152L, iodide quench fluorescence; active compounds read low;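 active = fluorescence-ratio B-score plate-corrected deviation score at least 3 library SD below zero, with starting fluorescence score within 5 deviations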;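 note: channel opened by trigger with iodide after compound preincubation; score built on the fluorescence ratio of max minus min over baseline; more negative score means more quench and so TMEM16A activation or potentiation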
CHT block = human CHT choline transport inhibition; Q9GZV3; CHT-expressing cells, membrane potential dye, choline response; active compounds read low; B-score at 10 µM; actives 0.86% (n = 310,000);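 active = B-score over 3 SD under the library average, and starting fluorescence ratio not unusually high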;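 note: choline stimulus applied at its EC90 after an EC20 pre-addition; B-score computed on integrated fluorescence ratio after choline addition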
Target sequence (Q9GZV3 whole entry, looked up): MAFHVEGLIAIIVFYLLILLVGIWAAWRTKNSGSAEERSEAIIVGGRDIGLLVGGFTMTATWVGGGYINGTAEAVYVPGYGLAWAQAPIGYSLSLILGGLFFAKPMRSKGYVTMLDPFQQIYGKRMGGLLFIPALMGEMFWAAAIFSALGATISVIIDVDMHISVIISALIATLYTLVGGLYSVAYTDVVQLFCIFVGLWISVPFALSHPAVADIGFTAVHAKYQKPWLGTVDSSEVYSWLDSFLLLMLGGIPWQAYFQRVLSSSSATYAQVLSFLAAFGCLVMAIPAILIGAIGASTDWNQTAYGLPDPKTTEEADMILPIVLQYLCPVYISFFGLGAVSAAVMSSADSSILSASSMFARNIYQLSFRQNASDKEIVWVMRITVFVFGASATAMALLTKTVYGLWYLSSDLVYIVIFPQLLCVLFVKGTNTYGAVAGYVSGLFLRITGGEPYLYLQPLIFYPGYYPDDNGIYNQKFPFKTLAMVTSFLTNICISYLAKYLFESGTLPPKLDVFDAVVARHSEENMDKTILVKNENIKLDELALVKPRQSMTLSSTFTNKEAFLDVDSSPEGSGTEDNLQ
TMEM16A inh = inhibitors of mouse TMEM16A calcium-activated chloride channel; Q8BHY3; HEK293 TMEM16A/YFP iodide influx fluorescence, ionomycin; normalized B-score (activity score, 25-100; higher = stronger inhibition) at 10 µM; actives 1.2% (n = 310,000); AID 588511;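 active = ratio plate-corrected score three or more library SD toward inhibition, starting fluorescence score within five deviations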;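 note: score derived from kinetic fluorescence span divided by baseline fluorescence per well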
CHT allo act = human CHT allosteric activation; B-score at 10 µM; CHT-expressing cells, membrane potential dye, choline EC20; active compounds read high; LV-AA mutant CHT in HEK293 cells; AID 488977; Q9GZV3; actives 0.49% (n = 310,000);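 active = initial fluorescence not abnormally high and integrated response B-score, plate-corrected, over 3 SD above library mean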
Numbers without * were called inactive; i = inactive; / = not tested or not shown. Most compounds without a hit are left out; they make up all but 2.4% or so of the library.

SMILES	TMEM16A act	CHT block	TMEM16A inh	CHT allo act
Cc1ccc(NC(=O)CN2C(=O)S/C(=C/c3ccc(-c4cc(C(=O)O)ccc4C)o3)C2=O)cc1C	i	i	100*	i
Cc1ccccc1N/N=C/c1sc(=O)n(Cc2cccc(C(=O)O)c2)c1Cl	i	i	25*	i
CCc1cc2c(=O)n(-c3ccccc3)c(=S)[nH]c2s1	i	i	25*	i
Cn1c(O)c(/C=N/NC(=O)c2cc3ccccc3cc2O)c2ccccc21	i	i	i	i
CCCCc1ccc(C2C(C#N)=C(N)SC(N)=C2C#N)s1	/	i	100*	i
CNC(=O)Nc1cc(C)nn1C	i	i	i	i
CCOC(=O)C1=C(C)NC(=O)/C1=C\N(C)C	i	i	i	i
N#C/C(=C\c1cn(Cc2ccccc2C#N)c2ccccc12)C(=O)NCc1cccs1	/	i	i	i
CC1=CC(C)(C)Nc2ccc(OS(=O)(=O)c3ccc(C)cc3)cc21	i	i	i	i
CC(NC(=O)Nc1ccccc1)C(c1ccccc1)N1CCOCC1 (stereo not given)	i	i	i	i
CC(=O)c1ccc(NC(=S)NC(C)c2ccc(Cl)cc2Cl)cc1 (stereo not given)	i	i	100*	i
Cc1c(Cc2ccc3c(c2)OCO3)sc(NC(=O)c2ccc3ccccc3c2)c1C(N)=O	/	-6.6*	i	i
Cc1cc(C(F)(F)F)nc(NCc2ccc(F)cc2)n1	i	i	i	i
C#CCOCCOCCOCCNc1nc(N2CCN(C(=O)CCCCCCCCCCNC(=O)[C@H]([C@@H](C)CC)n3cc(CCCCCN)nn3)CC2)nc(N2CCN(C(=O)CCCCCCCCCCNC(=O)[C@H](CO)n3cc(CCCCCN)nn3)CC2)n1	-17*	i	25*	i
CCC(C)C(=O)Nc1nnc(SCC(=O)NC2CCCCC2)s1 (stereo not given)	i	i	i	i
NS(=O)(=O)c1ccc(NC(=O)COC(=O)c2ncc(Cl)c(Cl)c2Cl)cc1	-5*	/	/	/
CCc1cccc2c(C(=O)C(NCCOC)c3ccccc3)c[nH]c12 (stereo not given)	i	i	i	i
CC#CC(=O)N1CCC(n2nccc2NC(=O)c2ccc3c(c2)OCO3)CC1	i	i	i	i
CC12CC3OC3CC1CCC1C2CCC2(C)C1CCC21OCCO1 (stereo not given)	i	/	/	/
COCCn1c(C)cc(C(=O)CSc2ccc3ccccc3n2)c1C	i	i	25*	i
CC(OC(=O)c1ccc(NC(=O)CC#N)cc1)C(=O)Nc1ccc(Oc2ccccc2)cc1 (stereo not given)	i	i	i	i
COc1ccc(CN2CCCC(C(=O)c3cccc(C(F)(F)F)c3)C2)cc1O (stereo not given)	i	i	i	i
COc1cccc(C2C(C#N)=C(N)OC(C(C)(C)C)=C2C#N)c1 (stereo not given)	i	i	i	i
CSc1nnc(N2C(=O)C(O)=C(C(=O)c3ccco3)C2c2ccc(F)cc2)s1 (stereo not given)	-6.6*	i	i	i
Cc1c(N(C)C(=O)c2ccccc2F)c(=O)n(-c2ccccc2)n1C	-6.5*	i	i	i
SMILES	TMEM16A act	CHT block	TMEM16A inh	CHT allo act
COC(=O)c1sc(NC(=S)NC(=O)c2ccccc2C)nc1C	i	i	i	i
C=CCn1c(SCc2ccccc2Cl)nnc1-c1sc2nc(C)cc(C)c2c1N	i	i	i	i
Cc1cccc(NS(=O)(=O)c2ccc(C3CCCCC3)cc2)c1	i	i	25*	i
CN(C)c1ccc(O)c2c1CC1CC3[C@@H](N(C)C)C(=O)C(C(N)=O)C(=O)[C@]3(O)C(=O)C1C2=O (stereo not given in full)	-9.4*	/	/	/
CN(C(=O)c1ccccc1OCc1ccc(Cl)cc1)c1ccccc1	i	i	i	i
NNc1ccc2nncn2n1	i	i	i	i
CCOC(=O)c1c(NC(=O)CSc2nc3ccccc3s2)sc(C(C)=O)c1C	i	i	25*	i
CCCCn1c(NC(=O)c2ccccc2Cl)c(C#N)c2nc3ccccc3nc21	i	i	100*	i
O=C(CCCn1c(=O)[nH]c2cc(Cl)ccc2c1=O)NC1CCCCCC1	i	i	25*	i
Fc1cc(F)c2nc(N3CCCCC3)sc2c1	i	i	i	i
Cn1c(=O)c(=O)n(C)c2cc(N3CCCCC3)c(NS(=O)(=O)c3ccc(Br)cc3)cc21	i	i	i	i
COC(=O)c1ccccc1NC(=S)N1CCN(C2CCCCC2)CC1	i	i	i	i
O=S(=O)(c1cccc(Cl)c1)N1CCN(S(=O)(=O)c2ccc3c(c2)OCCO3)CC1	i	/	/	/
Cc1[nH]c2ccccc2c1C(=O)C(=O)N1CCN(c2cccc(Cl)c2)CC1	-53*	i	i	i
O=C(COC(=O)C1(c2ccc(Cl)cc2)CCCC1)Nc1ncc(C(F)(F)F)cc1Cl	i	i	100*	i
CCN(CC)S(=O)(=O)c1ccc2oc(C(=O)NCCN3CCOCC3)c(C)c2c1	i	i	i	i
Cc1cc(C)nc(N2CCC(C(=O)NCc3ccccc3)CC2)n1	i	i	i	i
c1coc(CN(Cc2ccco2)c2ncnc3c2oc2ccccc23)c1	i	i	100*	i
Cc1ccc(C(=O)NNC(=S)NC(=O)c2ccccc2)cc1	i	i	100*	i
O=C(NCc1cccc(Cl)c1)c1cc(COc2ccc3ncccc3c2)on1	i	i	100*	i
NC(=O)c1ccc(=O)n(Cc2ccc(F)c(F)c2)c1	i	i	i	i
CNC(=S)NCCc1ccc(OC)c(OC)c1	i	i	i	i
C=CCn1c(=O)c(C#N)cc2c(=O)n3ccccc3nc21	i	i	i	7.2*
COc1cc(C)ccc1OCCOCCOc1c(C)cc(C)cc1Br	i	i	100*	i
N=c1c2c(-c3ccccc3)c(-c3ccccc3)n(Cc3ccco3)c2ncn1Cc1ccco1	i	i	100*	i
Cc1ccc(NS(=O)(=O)c2cccc(C(=O)NC3CCN(Cc4ccccc4)CC3)c2)c(C)c1	i	/	/	/
COCCNC(=S)Nc1ccc2nc(N3CCOCC3)cc(C)c2c1	i	i	i	i
CCOC(=O)c1c(CS(=O)(=O)c2ccccc2)n(C)c2cc(Br)c(O)c(CN(C)C)c12	i	i	i	i
Oc1cccc2c(NC(=S)Nc3ccc(SC(F)F)cc3)cccc12	i	i	100*	i
